Screening results as filed in PubChem BioAssay.
NPC1 promoter act – activators of NPC1 promoter. Huh7 NPC1 promoter luciferase reporter, 24 h. Potency, µM (titrated, usually from 9.22 µM), for inactives: at the top dose activation, actives largely listed as activators. 320,000 tested, 2.4% active; also: % of control where 0% means no effect; nearly all actives have a fitted effect of over 60% in size
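Quantitative HTS used a cell-based reporter: Huh7 cells stably bearing the NPC1 promoter upstream of luciferase were treated with compounds for 24 h, and promoter activation was read as luminescence.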
FLuc counter – firefly luciferase modulation, counter-screen for miR-21 project | 360,000 tested, 6.9% active | Potency, µM (titrated, usually from 57.5 µM), without a hit: at the highest dose activity change, negative = inhibition, usual class: inhibitors | purified FLuc, Km substrates, luminescence inhibition | P08659;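 also: plate controls were vehicle for no effect and reference inhibitor for full effect; nearly all actives have a fitted effect of over 55% in size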
Target sequence (P08659 whole entry, looked up): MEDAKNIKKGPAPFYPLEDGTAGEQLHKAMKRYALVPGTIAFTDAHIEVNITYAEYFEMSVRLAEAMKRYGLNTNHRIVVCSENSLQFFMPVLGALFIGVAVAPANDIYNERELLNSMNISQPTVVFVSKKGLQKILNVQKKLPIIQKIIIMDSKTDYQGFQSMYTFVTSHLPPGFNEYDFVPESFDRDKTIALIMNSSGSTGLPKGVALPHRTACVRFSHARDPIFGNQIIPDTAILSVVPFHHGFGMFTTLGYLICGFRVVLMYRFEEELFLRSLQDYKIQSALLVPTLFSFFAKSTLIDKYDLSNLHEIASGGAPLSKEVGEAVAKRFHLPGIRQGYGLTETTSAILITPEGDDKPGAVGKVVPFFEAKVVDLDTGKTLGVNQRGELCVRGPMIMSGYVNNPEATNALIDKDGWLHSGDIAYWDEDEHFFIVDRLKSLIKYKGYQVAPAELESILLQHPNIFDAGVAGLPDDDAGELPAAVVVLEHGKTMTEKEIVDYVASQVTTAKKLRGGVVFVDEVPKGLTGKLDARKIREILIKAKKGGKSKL
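Purified P. pyralis luciferase (10nM final) with 10uM D-luciferin and 10uM ATP (Km levels) in 50mM Tris acetate pH 7.5, 10mM Mg acetate, 0.01% Tween-20, 0.05% BSA; qHTS 6-point titration, ~60 µM downward; luminescence read.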
Luc counter – Kinase-Glo luciferase inhibition (counter-screen) | Q27757 | Kinase-Glo luciferase, ATP luminescence, 8 min | Potency, µM (top dose mostly 38.3 µM), for the others: at the highest dose activity change, negative = inhibition, hits mostly inhibitors | 200,000 tested, 0.28% active | AID 1379; also: % is scaled to controls: 0 for no effect and ±100 for the full control effect; nearly all actives have a fitted effect of over 60% in size
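Substrate mix (final 50 mM imidazole pH 7.2, 50 mM KCl, 7 mM MgCl2, 10 uM ATP, 0.01% Tween 20, 0.05% BSA) plus pin-tool compound, then Kinase-Glo detection mix; 8 min ambient, luminescence read.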
ELG1 genotox – induces genotoxicity in HEK293T cells with luciferase-tagged ELG1; HEK293T ELG1-luciferase reporter, luminescence, 16 h; Potency, µM (titrated, usually from 46 µM), inactives show at the highest dose activity change, positive = activation, most hits filed as activators; 330,000 tested, 1.3% active; also: % of control where 0% means no effect; nearly all actives have a fitted effect of over 60% in size
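Genotoxic stress is detected as increased luminescence from luciferase-tagged ELG1 in HEK293T cells, measured with ONE-Glo after a 16 hr treatment at 37 °C.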
Rab9 promoter act – activates the Rab9 promoter; Huh7 Rab9 promoter-luciferase reporter, luminescence, 24 h; Potency, µM (series often up to 9.22 µM), for the others: at the highest dose activation, negative = inhibition, hits mostly activators; 320,000 tested, 2.8% active; AID 485297; also: % of control where 0% means no effect; nearly all actives have a fitted effect of over 60% in size
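Promoter activation is measured as luciferase luminescence in Huh7 cells stably transfected with a Rab9 promoter–luciferase construct, following 24 h compound exposure at 37 °C and 10 min reagent incubation at ambient temperature.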
SMN2 splice up – increases expression of the SMN2 splice variant; HEK293 SMN2-luciferase splicing reporter, luminescence, 30-36 h; Potency, µM (top dose mostly 46.1 µM), inactives show at the highest dose activity change, positive = activation, hits mostly activators; 210,000 tested, 2.8% active; also: % of control where 0% means no effect; nearly all actives have a fitted effect of over 55% in size
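qHTS luciferase splicing reporter: luminescence rises when SMN2 exon 7 is included in transfected HEK293 cells. Compound exposure lasted 30-36 h at 37C, with 4.5 mM final sodium butyrate as control, followed by a ONE-Glo read.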
Numbers without * were called inactive; ? = inconclusive; . = no result given; [ ] = remark or other dose. Only some compounds are listed: those with a hit (about 7.5% of all), similar ones and a draw of the others. Calls follow the shape of the dose curve; as a rule, active = well fitted curve in the direction sought with a large enough effect; inconclusive = small, poorly fitted or top-dose-only effect, or another doubt; inactive = no such curve, though single readings can be large; an effect the other way counts as inactive or inconclusive. Potency is read from the fitted curve at half-maximal effect.

SMILES	NPC1 promoter act	FLuc counter	Luc counter	ELG1 genotox	Rab9 promoter act	SMN2 splice up
Cc1ccc(OCc2ccc(Br)cc2)c([N+](=O)[O-])n1	2.2µM*	5.4µM*	1%	7.3µM*	1µM*	10µM*
Cc1ccc(S(=O)(=O)NCc2ccccc2)cc1C(=O)NCC(C)(C)N1CCOCC1	-1%	4%	.	7%	-1%	.
O=C(CCCOc1ccc(Cl)cc1)N1CCOCC1	-1%	-18%	0%	?	-5%[1.84 µM]	18%
CCc1ccc(OCC(=O)Nc2ccc(-c3nc4ncccc4o3)cc2)cc1	.	-2%	.	.	.	-8%
Cc1ccc(NC(=O)C(SCC(=O)O)c2ccccc2)cc1C (stereo not drawn)	1%	?	5%	0%	4%	9%
Cc1cccc(NC(=O)c2cnc3ccccn3c2=O)c1	0.63µM*	0.67µM*	-15%	0.41µM*	0.32µM*	0.71µM*
O=c1c(N2CCc3ccccc3C2)csc2ccccc12	.	9.5µM*	.	.	.	.
COc1ccc(N2CCN(C(=O)c3cc(-c4ccc(C)c(F)c4)on3)CC2)cc1	.	-9%	.	.	.	.
CCC(=O)Nc1cccc(C(=O)/C=C/c2cccs2)c1	26%	12µM*	-3%	12%	?	-64%
CCN1C(=O)/C(=C/C=C2/CCCN2C)OC1=S	3.2µM*	?	-7%	?	?	.
Cc1nc(/C(N)=N/OC(=O)c2ccc(Cl)cc2)c(C(F)(F)F)o1	-5%	7.6µM*	.	3%	-3%	.
Cc1ccc(O)c(C(=O)CC(=O)c2cccc(F)c2)c1	?	-7%[2.3 µM]	1%	7%	?	35µM*
CC(/C=N/NC(=O)c1cc(-c2ccncc2)nc2ccccc12)=C\c1ccco1	-7%	-15%	-2%	2%	-9%	-18%
CCOC(=O)CCN(c1ccccc1)S(=O)(=O)c1ccc(-c2ccc(=O)[nH]n2)s1	1%	1%	.	4%	-4%	.
CCN(C(=O)COC(=O)c1cc(Cl)ccc1OC)c1c(N)n(Cc2ccccc2)c(=O)[nH]c1=O	-1%	1%	.	0%	0%	.
O=C(NC1CCCCC1)C1COc2ccccc2O1 (stereo not drawn)	0%	2%	.	4%	3%	.
OCC1(C2=NOC(O)(C(F)(F)F)C2)CCCCC1 (stereo not drawn)	2%	0%	-2%	0%	10%	8%
Cc1ccc(Nc2cc(C)c3ccc(O)cc3n2)cc1C	3%	17µM*	.	13%	1%	.
Cc1nn(C(C)C(=O)NCc2ccccc2Cl)c(=O)c2c1sc1ccccc12 (stereo not drawn)	2%	-3%	-3%	-5%	-5%	-2%
COC(=O)C1=C(C(=O)OC)[C@@H]2N(Cc3ccccc3)c3ccccc3[C@@]23C[C@@H](C(=O)OC)N(S(=O)(=O)c2c(C)noc2C)C3=N1	.	.	-6%[7.66 µM]	.	.	-1%[9.22 µM]
Cc1cccc(OCc2ccc(-c3nc(C#N)c(NCCN(C)C)o3)o2)c1	.	-5%	.	.	.	.
Cc1nc(Nc2ccc3c(c2)OCO3)c2oc3ccccc3c2n1	16%	30µM*	-8%	2%	4%	-14%
Cc1ccccc1CC(=O)Nc1sc(C(C)C)cc1C(=O)N1CCOCC1	-2%	0%	.	-2%	4%	.
CC(OC(=O)c1c2c(nc3ccccc13)/C(=C\c1ccc3c(c1)OCO3)CCC2)C(=O)Nc1ccc(S(N)(=O)=O)cc1 (stereo not drawn)	-15%	?	0%	-1%	0%	-14%
Cc1ccc(SCC(=O)Nc2ccccc2C(=O)O)cc1	?	8.5µM*	0%	17%	?	?
COc1ccc(CCc2nnc(CCC(=O)NCc3cc(C(C)C)no3)o2)cc1	27%	17µM*	0%	?	?	?
Cc1cccnc1NC(=O)c1ccc(S(=O)(=O)N2CCCCCC2)cc1	2%	0%	.	-1%	5%	.
S=C(Nc1ccc(Br)cc1)NC1CCCCC1	23%	11µM*	0%	7%	21%	13µM*
